Bioassay records deposited in PubChem BioAssay by National Center for Advancing Translational Sciences (NCATS).
Hits are enriched below; roughly 3.1% of the tested compounds scored in any of these assays.
TSHR antagonist – Antagonists of the Thyroid Stimulating Hormone Receptor: HTS campaign | Thyrotropin receptor (Homo sapiens), P16473 | TSHR-expressing cells, TSH-stimulated cAMP HTRF, 2 h; active compounds read low | activity change, negative = inhibition, % at 11.5 µM | 330,000 compounds, 0.2% hits | AID 504810, 2011;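 active = activity change below a set negative limit, meaning inhibition stronger than a set level, cut at about -70% in these data; inconclusive = activity change between two set negative limits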; note: % is set by controls: 0 for no effect and ±100 for the full control effect
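Cell-based HTRF cAMP assay; TSHR cells + compound, TSH EC80 (4nM final), 2 h, 37 deg C. Lysis with anti-cAMP cryptate and cAMP-d2, 30 min RT, read 665/620 nm.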
PLK1 PBD block – qHTS for Inhibitors of PLK1-PDB (polo-like kinase 1 - polo-box domain): Primary Screen | Serine/threonine-protein kinase PLK1 (Homo sapiens), P53350 | Plk1 PBD binding of FITC phosphopeptide, fluorescence polarization | Potency, µM, inactives show max response, negative = inhibition, hits mostly inhibitors | 360,000 compounds, 2.8% hits; note: potency is the fitted concentration of half-maximal effect; series mostly up to about 57 µM; % is set by controls: 0 for no effect and ±100 for the full control effect; nearly all actives have a fitted effect of over 65% in size
Target sequence (P53350 whole entry, looked up, the tested form may be a part): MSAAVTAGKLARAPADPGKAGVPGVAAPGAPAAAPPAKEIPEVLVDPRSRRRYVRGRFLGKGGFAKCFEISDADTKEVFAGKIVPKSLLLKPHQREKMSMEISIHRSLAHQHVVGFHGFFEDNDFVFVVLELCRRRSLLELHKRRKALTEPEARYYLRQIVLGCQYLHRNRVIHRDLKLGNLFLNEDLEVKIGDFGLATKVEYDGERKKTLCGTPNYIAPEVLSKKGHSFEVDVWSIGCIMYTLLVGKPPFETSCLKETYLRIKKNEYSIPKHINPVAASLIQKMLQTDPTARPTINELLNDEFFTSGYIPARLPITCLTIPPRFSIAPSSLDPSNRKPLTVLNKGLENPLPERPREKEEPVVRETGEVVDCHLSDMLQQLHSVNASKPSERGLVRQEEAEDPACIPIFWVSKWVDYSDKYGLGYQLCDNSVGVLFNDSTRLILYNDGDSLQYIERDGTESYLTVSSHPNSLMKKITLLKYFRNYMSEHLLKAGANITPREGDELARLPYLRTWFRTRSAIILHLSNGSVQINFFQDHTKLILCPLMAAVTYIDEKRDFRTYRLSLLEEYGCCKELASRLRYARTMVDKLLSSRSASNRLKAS
Vif-APOBEC3F blk – qHTS for Inhibitors of Vif-A3F Interactions: qHTS | HeLa A3F-eYFP + Vif (tagged APOBEC3F with the HIV-1 protein that degrades it), YFP fluorescence increase | AID 602313, 2012 | Potency, µM (series often up to 46.1 µM), for the others: at the highest dose activity, negative = active | 390,000 compounds, 0.2% hits; note: potency is the fitted concentration of half-maximal effect; % of control where 0% means no effect; nearly all actives have a fitted effect of over 65% in size
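HeLa cells stably expressing A3F-eYFP plus Vif, plated and incubated overnight at 37 deg C, then exposed to compounds overnight at 37 deg C. Blocked degradation read as raised yellow fluorescence (Ex 488/Em 500-530).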
VDR inhibitor – Inhibitors of the vitamin D receptor (VDR): qHTS; Vitamin D3 receptor (Homo sapiens), P11473; VDR-SRC2-3 peptide fluorescence polarization, 2 h; Potency, µM, inactives show max response, negative = inhibition, actives largely listed as inhibitors; 400,000 compounds, 0.93% hits; note: potency is the fitted concentration of half-maximal effect; % is set by controls: 0 for no effect and ±100 for the full control effect
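Fluorescence polarization assay of small-molecule disruption of VDR binding to coregulator peptide SRC2-3. Compounds and controls pin-transferred, then read after 2 h incubation at ambient room temperature.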
Vif-A3G inh – qHTS for Inhibitors of Vif-A3G Interactions: qHTS; Potency, µM (titrated, usually from 46.1 µM), for the others: top-dose activity, negative = active, actives largely listed as inhibitors; HeLa A3G-eYFP + Vif (tagged APOBEC3G with the HIV-1 protein that degrades it), YFP fluorescence, overnight; DNA dC->dU-editing enzyme APOBEC-3G (Homo sapiens), Q9HC16; 410,000 compounds, 0.076% hits; AID 602310, 2012; note: potency is the fitted concentration of half-maximal effect; % is set by controls: 0 for no effect and ±100 for the full control effect; nearly all actives have a fitted effect of over 60% in size
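Read-out is eYFP fluorescence (Ex 488/Em 500-530) from Vif-expressing HeLa A3G-eYFP cells; more signal means A3G escaped Vif-mediated degradation. Cells plated overnight, compound pinned in, incubated overnight at 37 deg C.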
Active calls of the source: *; ? = inconclusive; . = no result given. Unless noted, calls come from the whole dose curve; as a rule, active = well fitted curve in the direction sought with a large enough effect; inconclusive = small, poorly fitted or top-dose-only effect, or another doubt; inactive = no such curve, though single readings can be large; an effect the other way counts as inactive or inconclusive.

SMILES | TSHR antagonist | PLK1 PBD block | Vif-APOBEC3F blk | VDR inhibitor | Vif-A3G inh
Cc1cc(O)c(C(C)C)cc1N=Cc1ccccc1[N+](=O)[O-] | . | -3% | -12% | 32µM* | 0%
COc1cc(C2C(C(=O)OC(C)C)=C(C)N=C3SCCC(=O)N32)ccc1OCc1ccccc1 (stereo not drawn) | . | . | 3% | 0% | -1%
COc1ccccc1Nc1ccc([N+](=O)[O-])cc1N | 0 | 27µM* | -27% | -12% | ?
CCCOc1ccc(N/C=C/C(=O)c2ccc(OC)c(OC)c2)cc1 | 5 | 21µM* | -1% | ? | -20%
CN(C)c1ccc(C(=O)/C=C/c2ccc(Br)cc2)cc1 | -6 | -7% | -3% | 3% | -2%
CCOC(=O)/C=C/CCCC=O | . | . | . | 6% | .
Clc1ccc(/C=C/c2ccc3ccccc3n2)cc1Cl | . | . | . | . | 2%
O=C(CCN1CCC2CCC(C2)C1)c1ccc(F)cc1 (stereo not drawn) | . | 8.4µM* | -7% | ? | -2%
COc1cc(Cl)c(C)cc1NC(=O)c1ccc2c(SCC(=O)O)c3c(nc2c1)CCCC3 | -22 | 42µM* | -1% | ? | -1%
O=S(=O)(c1ccc2oc(=S)[nH]c2c1)N1CCCCC1 | -10 | -23% | -2% | -4% | -1%
CCOc1ccccc1NC(=S)N(CCCN1CCOCC1)Cc1cn(C)c2ccccc12 | 0 | -16% | 1% | -2% | 0%
COc1cccc(Nc2ncc3nc(-c4cn(C)c5ccccc45)c(=O)n(CCC#N)c3n2)c1 | . | . | . | -7% | .
O=C(Cc1cccc2ccccc12)Nc1ccc(O)cc1C(=O)O | -1 | 27µM* | -4% | ? | 5%
COC(=O)[C@H]1O[C@@H](c2cc(OC)c(C)c(OC)c2O)[C@H](C)[C@@H](O)[C@H]1C | . | . | . | -6% | .
Cn1c(SCC(=O)NCc2ccco2)nnc1-c1ccc(NC(=O)c2ccccc2)cc1 | . | . | . | . | -6%
COc1cc(/C=C2\C(=N)N3N=C(S(C)(=O)=O)SC3=NC2=O)cc(OC)c1OCCOc1cccc(C)c1 | -5 | 30µM* | 4% | ? | -1%
CCN(CC)c1ccc(NC(=O)CCS(=O)(=O)c2ccc(Br)cc2)c(C)c1 | -8 | 27µM* | -10% | 7% | -7%
CCCCC[C@H](O)/C=C/C=C/C/C=C\CCCC(=O)O | . | . | . | 9% | .
NC(=O)c1ccc(-n2nnnc2Oc2ccccc2)cc1 | 3 | 24µM* | -1% | -21% | 0%
CCCCc1ccc(NC(=S)Nc2ccc(Nc3ccc(OC)cc3)cc2)cc1 | -15 | 15µM* | -11% | -28% | -6%
Cc1ccc(CNC(=O)c2ccc3c(c2)NC(=O)C(CS(=O)(=O)Cc2cccc(C)c2)N3)cc1 (stereo not drawn) | . | . | 22µM* | 12% | -13%
CC(Oc1ccccc1)C(=O)Nc1ccc(C(=O)OCc2cc(=O)n3nc(C(C)C)sc3n2)cc1 (stereo not drawn) | . | . | -4% | 2% | -15%
CC(C)c1ccc(OCC(=O)NCCO)cc1 | 5 | 27µM* | 4% | ? | 0%
COc1ccc(C2C3C=CCC(c4cccc(/C=C/c5ccccc5)c4)C3C(=O)N2Cc2ccccc2)cc1Cl (stereo not drawn) | . | . | . | 10% | -4%
Cn1nc([N+](=O)[O-])nc1Sc1nnc(-c2ccccc2)o1 | 25 | -7% | 4% | -9% | ?
SMILES | TSHR antagonist | PLK1 PBD block | Vif-APOBEC3F blk | VDR inhibitor | Vif-A3G inh
Cc1ccc(SC[C@H](C)CN2CC[C@H](O)CCC2=O)cc1 | . | . | . | . | 1%
CC(C)Cn1c(-c2csc3c2CCCC3)n[nH]c1=S | -82* | -6% | -3% | -15% | 0%
O=C1OC(c2ccccc2)/C(=C(/O)c2ccc(Cl)cc2)C1=O (stereo not drawn) | 17 | -22% | -4% | 45µM* | -8%
CNC(=O)C1CCN(S(=O)(=O)c2c(C)noc2/C=C/N(C)C)CC1 | 7 | 27µM* | -4% | ? | 0%
CCOC(=O)c1c(-c2ccccc2)csc1NC(=O)c1cc(-c2ccccc2OC)on1 | . | 24µM* | 1% | ? | 0%
COc1ccc(CNC(=S)NC2CCCCC2)cc1 | -2 | 2% | -5% | 5% | 2%
COc1ccc2c(Cl)c(C(=O)N/N=C/c3ccc4c(c3)OCO4)sc2c1 | 19 | 6% | ? | -5% | -27%
